Test results from PubChem BioAssay (NCATS).
Records with an inconclusive call do not appear. Unmarked numbers belong to inactive results. Calls follow the shape of the dose curve; as a rule, active = well fitted inhibition curve with a large enough effect; inconclusive = small, poorly fitted or top-dose-only effect; inactive = no such curve, though single readings can be large or run the other way. Square brackets hold non-standard residues; d marks the D form. Peptide text beside a SMILES is read from it. Hyp = O=C(O)[CH]1C[CH](O)CN1; Phe(ol) = N[CH](CO)Cc1ccccc1; Iva = CC[C](C)(N)C(=O)O; Aib = CC(C)(N)C(=O)O

Target: Retinaldehyde dehydrogenase 3 (Homo sapiens) (UniProt P47895)
Test: qHTS for Inhibitors of the Aldehyde Dehydrogenase Family (ALDH1A3) Primary screen (AID 2061315);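 also: plate controls were DMSO vehicle for no effect and reference inhibitor for full effect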
Settings: ALDH inhibition qHTS; series mostly up to 56 µM; activity change, negative = inhibition: at the top concentration

Row | SMILES | activity change, negative = inhibition
1 | O=C(O)c1cc(O[C@@H]2O[C@H](CO)[C@@H](O)[C@H](O)[C@H]2O)ccc1O | 0.159%
2 | CC(C)(C)c1ccc(C(=O)Nc2cc(Cl)c(Br)cc2C(=O)O)cc1 | 2.24%
3 | O=C(Nc1nc2cc(C(F)(F)F)cc(NC3CC3)n2n1)c1cccnc1 | -1.11%
4 | COc1cc(COC2OC(CO)C(O)C(O)C2O)cc(OC)c1O (stereo not given) | -26.6%
5 | CC(=O)NCCCCn1c2c(c3ccccc31)C(=O)NCC2 | -5.18%
6 | CCC1C(=O)OC23C=C[C@@H]4C(C(=O)O)=CO[C@H](O[C@@H]12)[C@@H]43 (stereo not given in full) | -22.5%
7 | COc1cc(O)cc(C)c1C(=O)O[C@H]1[C@@H](O)[C@@H](n2ccc(=O)[nH]c2=O)O[C@@H]1CO | 8.31% [at 28 µM]
8 | OC(CN1CCN(c2cccc(Cl)c2)CC1)C(c1ccccc1)c1ccccc1 (stereo not given) | -10.1%
9 | COc1cccc(CN(C(=O)CC(C)(C)C)[C@H]2C[C@H](C(=O)N3CCNCC3)N(Cc3ccc4c(c3)OCO4)C2)c1 | -1.09%
10 | OCC(CO[C@@H]1O[C@H](CO)[C@@H](O)[C@H](O)[C@H]1O)c1ccc2c(c1)OCO2 (stereo not given in full) | 3.37%
11 | CC/C=C\C[C@H]1C(=O)C=C[C@@H]1CCCCCCCC(=O)O | 0.423%
12 | O=C(O[C@H]1[C@@H]2C=CO[C@@H](O[C@@H]3O[C@H](CO)[C@@H](O)[C@H](O)[C@H]3O)[C@@H]2[C@@]2(CO)O[C@@H]12)c1ccc(O)cc1 | -17.3% [at 28 µM]
13 | C[C@@H]1O[C@@H](O[C@H]2[C@H](O)[C@@H](O)[C@H](O[C@H]3[C@H](O[C@H]4CC[C@@]5(C)C(=CC[C@@H]6C5CC[C@]5(C)[C@@H]7[C@H](C[C@@H]65)O[C@]5(CC[C@@](C)(CO[C@@H]6O[C@H](CO)[C@@H](O)[C@H](O)[C@H]6O)O5)[C@H]7C)C4)O[C@H](CO)[C@@H](O)[C@@H]3O)O[C@@H]2CO)[C@H](O)[C@H](O)[C@H]1O (stereo not given in full) | 2.48% [at 16.9 µM]
14 | Cc1ccc(F)cc1S(=O)(=O)N[C@@H]1CCN(Cc2ccc(OC(C)C)cc2)C1 | -19.2%
15 | C[C@@H]1O[C@@H](O[C@H]2CC[C@@]3(C)C(CC[C@]4(C)C3CC=C3[C@@H]5CC(C)(C)CC[C@]5(C(=O)O[C@@H]5O[C@H](CO)[C@@H](O)[C@H](O)[C@H]5O)CC[C@]34C)[C@]2(C)CO)[C@H](O)[C@H](O[C@@H]2O[C@H](CO)[C@@H](O)[C@H](O)[C@H]2O)[C@H]1O (stereo not given in full) | 15.7% [at 16.9 µM]
16 | CC(C)=C1C[C@@]2(C)C(=CC1=O)CC[C@@H](O)[C@@H]2C | 8.05%
17 | CCC(C)(NC(=O)C(CCC(N)=O)NC(=O)C1CC(O)CN1C(=O)C(C)(C)NC(=O)C(C)(C)NC(=O)C(CC(C)C)NC(=O)CNC(=O)C(NC(=O)C(C)(C)NC(=O)C(C)(C)NC(=O)C(C)(C)NC(=O)C(Cc1ccccc1)NC(C)=O)C(C)C)C(=O)N1CC(O)CC1C(=O)NC(C)(C)C(=O)NC(CO)Cc1ccccc1 (stereo not given) (Ac-F[Aib][Aib][Aib]VGL[Aib][Aib][Hyp]Q[Iva][Hyp][Aib][Phe(ol)]; configuration not given here) | 11.2% [at 11.2 µM]
18 | C/C=C/C=C/C=C/C(=O)O[C@@H]1C=C(CO)C(O)(C(=O)OC)[C@@]2(C)CCCC(C)(C)C12 (stereo not given in full) | 3.73% [at 28 µM]
19 | Fc1ccccc1CNCc1ccc(-c2ccnc3[nH]ccc23)cc1 | 2.99%
20 | CC1CC[C@]2(C(=O)O)CC[C@]3(C(=O)O)C(=CCC4[C@@]5(C)CC[C@H](OC6OC(C)C(O)C(OC7OC(CO)C(O)C(O)C7O)C6O)C(C)(C)C5CC[C@]43C)C2C1C (stereo not given in full) | 9.03% [at 16.9 µM]

Row | SMILES | activity change, negative = inhibition
21 | CC(C)(O)/C=C/CC(C)(O)C1C(O)CC2(C)C3CCC4C(C)(C)C(=O)CCC4(C)C3CCC12C (stereo not given) | 1.41% [at 28 µM]
22 | C[C@@H]1CCC2C(C)(C)[C@H](O)CC[C@]2(C)[C@@]12Cc1c(O)cc3c(c1O2)CN(CCO)C3=O (stereo not given in full) | 2.7% [at 28 µM]
23 | CC[C@@H](C)[C@@H]1OC2(C=C[C@H]1C)C[C@@H]1C[C@H](C/C=C(\C)[C@H](O[C@H]3C[C@H](OC)[C@H](O[C@H]4C[C@H](OC)[C@H](NC(C)=O)[C@H](C)O4)[C@H](C)O3)[C@H](C)/C=C/C=C3\CO[C@H]4[C@H](O)C(C)=C[C@@H](C(=O)O1)[C@@]34O)O2 (stereo not given in full) | 7.16%
24 | C[C@H](C(=O)NC1CCCC1)N(C(=O)Cn1nnc(-c2ccc3c(c2)OCO3)n1)C1CCCCC1 | 3.2%
25 | C=CCc1ccc(O[C@@H]2O[C@H](CO[C@@H]3O[C@@H](C)[C@H](O)[C@@H](O)[C@H]3O)[C@@H](O)[C@H](O)[C@H]2O)cc1 | -2.08% [at 28 µM]
26 | CC1(C(=O)O)CCCC2(C)C3=CCC4CC3(CCC12)CC4CO (stereo not given) | 4.39%
27 | CNC12CC3C[C@@](C)(C1)C[C@](C)(C3)C2 | 15.3%
28 | O=C(NCC(O)CO)c1ccncc1Nc1ccc(I)cc1F (stereo not given) | 0.221%
29 | C[C@@H]1O[C@@H](O[C@@H]2[C@@H](O)[C@H](O[C@@H]3[C@@H](O)[C@@H](O)[C@H](O[C@H]4[C@H](OC(=O)[C@]56CCC(C)(C)C[C@H]5C5=CCC7[C@@]8(C)C[C@H](O)[C@H](O[C@@H]9O[C@H](C(=O)O)[C@@H](O)[C@H](O)[C@H]9O)[C@@](C)(CO)C8[C@H](O)C[C@@]7(C)[C@]5(C)CC6)OC[C@H](O)[C@@H]4O)O[C@H]3C)OC[C@H]2O)[C@H](O)[C@H](O)[C@H]1O (stereo not given in full) | 15.6% [at 11.2 µM]
30 | CC(=O)O[C@@H]1[C@H](OC(C)=O)C[C@@]2(C)C(CC[C@@H](C)[C@]23Cc2c(O)cc4c(c2O3)CN([C@@H](CCC(=O)O)C(=O)O)C4=O)C1(C)C (stereo not given in full) | 16.5% [at 16.9 µM]
31 | CCCC(=O)C1(c2ccccc2)CCN(C(=O)[C@@H](Cc2ccc(OC)cc2)NC(=O)[C@@H](N)Cc2cncn2C)CC1 | 16.6%
32 | C=CC(C)(O)CC/C=C(\C)C(=O)O[C@@H]1[C@@H](O)[C@H](OC(C)(C=C)CC/C=C(\C)C(=O)O[C@@H]2O[C@H](CO)[C@@H](O)[C@H](O)[C@H]2O)O[C@H](CO)[C@H]1OC(=O)/C(C)=C/CCC(C)(O)C=C (stereo not given in full) | 10.9% [at 16.9 µM]
33 | CC(=O)OCC1=C[C@@H]2OC(=O)C3=CO[C@@H](O[C@@H]4O[C@H](CO)[C@@H](O)[C@H](O)[C@H]4O)[C@H]1[C@@H]32 | 13% [at 28 µM]
34 | CC(C)=CCC[C@@](C)(O)[C@H]1CC[C@]2(C)[C@@H]1[C@H](O)CC1[C@@]3(C)CC[C@H](O[C@@H]4O[C@H](CO)[C@@H](O)[C@H](O)[C@H]4O[C@@H]4O[C@H](CO)[C@@H](O)[C@H](O)[C@H]4O)C(C)(C)[C@@H]3CC[C@]12C (stereo not given in full) | 6.72% [at 16.9 µM]
35 | CC1CCCC(SCC(O)C(=O)O)CC(=O)c2c(O)cc(O)cc2CC(=O)O1 (stereo not given) | 11.5% [at 28 µM]
36 | CC1(C)CCCC2(C)c3c4c(c(=O)oc(=O)c3=CCC12)=CCC1C(C)(C)CCCC41C (stereo not given) | -0.825% [at 28 µM]
37 | Nc1ccc(-n2nc(C(F)(F)F)cc2C(F)(F)F)cc1 | 0.317%
38 | C/C(=C\CO)CC/C=C(\C)C(=O)O[C@@H]1O[C@H](CO)[C@@H](O)[C@H](O)[C@H]1O | -4.76%
39 | CC(=O)O[C@@H]1C[C@@H](OC(C)=O)C(C)(C)/C=C/[C@H](C)[C@H](OC(C)=O)[C@@]2(O)C[C@H](C)[C@H](OC(=O)c3ccccc3)[C@@H]2/C=C/1C | 13.6% [at 16.9 µM]
40 | CCC(=O)OCC(=O)[C@@]1(OC(=O)CC)[C@@H](C)C[C@H]2[C@@H]3CCC4=CC(=O)C=C[C@]4(C)[C@@]3(F)[C@@H](O)C[C@@]21C | 3.97%
